Experimental data from ChEMBL document CHEMBL4513140, “CO-ADD screening of Lancaster University (UK) compounds” (2021).
Entries with a potency or affinity are not part of this list.

Columns and labels:
[1] = test system: Klebsiella pneumoniae; settings: Concentration 32 ug.mL-1; ASSAY_TEST Inhibition of Bacterial Growth; detection method Absorption (OD600); MEDIA CAMHB; plate type 384well; NBS; CORNING #3640; time 18 hr
[2] = test system: Candida albicans; settings: 32 ug/mL
[3] = test system: Cryptococcus neoformans; settings: Concentration 32 ug.mL-1; ASSAY_TEST Inhibition of Fungal Growth; detection method Resazurin; Absorption (OD600-OD570); plate type 384well; NBS; CORNING #3640

Compound | Inhibition [1] | Inhibition [2] | Inhibition [3]
COC(=O)c1ccc(S)cc1 | -1.57% | 2.97% | -49.69%
CC(=NN)c1cc(/C(C)=N/N)cc(/C(C)=N/N)c1 | 4.02% | 5.62% | -41.95%
c1ccc2nc3c4cccnc4c4ncccc4c3nc2c1 | 2.4% | 9.1% | -49.42%
CC(=O)c1cc(C(C)=O)cc(C(C)=O)c1 | 7.55% | 2.92% | -57.45%
